Rows were chosen to be rich in hits. Some 3.8% of all compounds tested hit in one or more screens of this group.
FAS-TE inh – inhibitors of human fatty acid synthase thioesterase domain | recombinant FAS-TE, OMFH fluorogenic substrate, fluorescence endpoint | inhibition, % at 15 µM | AID 602261 | hit rate 0.67% among 360,000;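 active means compounds whose normalised, plate-corrected inhibition of enzyme fluorescence in the single-dose primary screen is 50% or more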;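 further: 0% = DMSO with enzyme and 100% = substrate without enzyme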
Mot1-301 SUMO – blocks SUMOylation pathway, rescuing yeast Mot1-301 growth. S. cerevisiae Mot1-301 growth rescue, ATP luminescence, 38.5C; percent above DMSO median, 100 means doubled. hit rate 1% among 320,000. growth rescue, % at 18.8 µM;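 active means every valid replicate shows activation above 250% relative to neutral control wells; inactive means the rest, any valid replicate at or below 250%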;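 further: OY570 slx delta 5 strain wells were the positive control but not used for scaling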
H9c2 protect – myocardial damage modulation in H9c2 cells; AID 588492; hit rate 0.63% among 360,000; protection from H2O2 cell death, % at 20 µM; H9c2 cardiomyocytes, H2O2 injury protection, ATPLite, 2 h;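 active means compounds giving at least 50% protection of heart cells from peroxide-induced death in the single-dose screen, raw or plate-pattern-corrected value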;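 further: 0% = DMSO wells with peroxide and 100% = DMSO wells without peroxide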
aDG glyco act – increases alpha dystroglycan glycosylation. hit rate 0.22% among 360,000. activation, % at 10 µM. Pro5-aDG cells, alpha-DG glycosylation AlphaScreen (IIH6); 0% Pro5, 100% B10-LARGE cell signal;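 active means activation of at least 8% versus controls, or a plate z-score of at least 8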;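 further: Pro5 are CHO cells carrying HIG-tagged alpha-DG that lacks glycosylation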
MPTP inh – permeability transition pore inhibition | isolated mouse mitochondria, Ca2+ swelling absorbance, 30 min | inhibition, % at 10 µM | hit rate 1.4% among 360,000;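 active means inhibition of 50% or more, scaled per plate between neutral and stimulator controls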;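 further: 0% = DMSO wells given calcium and 100% = 1 mM EGTA wells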
CR mimetic SO – lowers age-related superoxide in aged yeast cells; hit rate 0.18% among 330,000; superoxide response (% of plate mean), % at 10 µM; S. cerevisiae aged cells, superoxide DHE fluorescence; stronger effect = lower value;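 active means superoxide response under a set limit, about three screen SD below normal, cut at about 65% in these data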;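 further: yeast aged for seven days with compound at 30 °C before DHE staining; 100% = average MFI of all compound-treated wells on the plate with controls excluded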
Active calls of the source: *; x = no result given.

SMILES | FAS-TE inh | Mot1-301 SUMO | H9c2 protect | aDG glyco act | MPTP inh | CR mimetic SO
COc1ccc(OC)c(NC(=S)Nc2ccccc2)c1 | -6 | 15 | -1 | 0 | 0 | 83
O=c1c2ccccc2sc2ccccc12 | -1 | x | -2 | 0 | 0 | x
CCCCCCNC1=NCCS1 | -19 | 720* | -3 | 0 | -1 | 110
COc1ccc(-c2cc(C(=O)OCC(=O)N3CCCCC3)c3ccccc3n2)cc1OC | 9 | -7 | 50 | 0 | 0 | 118
CNC(=O)/C(C#N)=C/c1c(N(Cc2ccccc2)Cc2ccccc2)nc2ccccn2c1=O | 22 | 2 | 56* | 0 | -2 | 104
Cc1ccc(NC(=O)CSC(C)C(=O)OCc2cc(=O)oc3cc(O)ccc23)cc1 (configuration not stated) | -6 | x | 67* | 0 | 2 | x
CN(C(=O)c1cncc(Br)c1)c1c(N)n(Cc2ccccc2)c(=O)[nH]c1=O | -5 | 3 | 11 | 0 | 0 | 82
C[C@H]1CN(c2ccccc2)C(=O)[C@@H]1CC(=O)Nc1ccc(Br)cc1 | 8 | x | -28 | 0 | 1 | x
COc1ccc(S(=O)(=O)N2CCN(C(=O)CSC(=S)N3CCCC3)CC2)cc1 | 4 | -15 | -6 | 0 | -2 | 108
COc1ccc(OC)c(/C=C/c2ccc3cccc(O)c3n2)c1 | 12 | 4 | 61* | 0 | 1 | 83
CC(=O)Nc1ccc(S(=O)(=O)Nc2ccc(C(=O)NCC(=O)O)cc2)cc1 | -2 | 349* | 8 | 0 | 1 | 103
O=C(N/N=C/c1cccc(F)c1)c1ccc(Cl)cc1 | -1 | -4 | -11 | -1 | 0 | 103
CC[C@@H](C)[C@@H](CO)NC(=O)[C@H]1O[C@@H](n2cnc3c(N)ncnc32)[C@H](O)[C@@H]1O | -12 | x | -3 | 0 | -3 | x
CCOC(=O)c1c(NC(=O)C(=O)N/N=C/c2ccc(O)c(OC)c2)sc2c1CCCCC2 | 23 | -20 | 53* | 0 | 32 | 89
CC(C)C(=O)NC(c1cccs1)c1cc([N+](=O)[O-])c2cccnc2c1O (configuration not stated) | 15 | 155 | 56* | 0 | 10 | 122
Cc1ccc(S(=O)(=O)N(C)C)cc1NC(=O)COC(=O)Cc1n[nH]c(=O)c2ccccc12 | -2 | 3 | 75* | 0 | 0 | 95
CN(C)c1ccc(NS(=O)(=O)c2cc(Cl)ccc2Cl)cc1 | 5 | -9 | -9 | 0 | 1 | 106
CC(=O)c1ccc(C(=O)Nc2nnc(-c3ccc(Cl)cc3)o2)cc1 | 1 | -7 | 66* | 0 | -5 | 95
Cc1ccc2nc(-c3ccco3)c(CC(C)(C)C)n2c1 | -1 | x | 2 | 0 | -2 | x
COc1cc(C(=O)N/N=C/c2sc(N3CCOCC3)nc2-c2ccccc2)cc(OC)c1OC | -1 | 62 | 66* | 0 | 2 | 75
CC(C)c1ccc(-c2c(NCCc3ccccc3)c(=O)c2=O)cc1 | -8 | -7 | -4 | 0 | 2 | 100
Cc1nc([N+](=O)[O-])cn1CC(=O)Nc1ccc(F)c(Cl)c1 | 6 | 6 | -3 | 0 | 0 | 90
CN(c1ccc(-c2csc(NC(=O)CCCc3nc4ccccc4c(=O)[nH]3)n2)cc1)S(C)(=O)=O | 1 | x | 49 | 0 | -2 | x
CCC(=O)Nc1nc(-c2ccccc2)ns1 | -4 | -3 | -2 | 0 | 14 | 109
Nc1cc(N2CCCC2)c(Cl)cc1[N+](=O)[O-] | 14 | 307* | -10 | 0 | 1 | 95
SMILES | FAS-TE inh | Mot1-301 SUMO | H9c2 protect | aDG glyco act | MPTP inh | CR mimetic SO
CC(=O)c1cccc(Nc2nc3ccccc3n3cnnc23)c1 | -2 | 5 | 67* | 0 | -1 | 119
C=C(C)Cn1c(=O)c2c(nc3n2CCCN3CCc2ccccc2)n(C)c1=O | -1 | -13 | 0 | 0 | 0 | 98
COc1ccc(NC(=O)c2cc3c(-c4ccc(OC)c(OC)c4)nn(C)c3s2)cc1OC | 12 | 22 | 62* | 0 | 1 | 95
Cc1cccc(NC(=O)/C(C#N)=C/c2cccc([N+](=O)[O-])c2)n1 | 6 | 483* | 5 | 0 | 0 | 116
COc1ccc(O)c(/C=N/NC(=O)c2c(C)nnn2-c2nonc2N)c1 | 10 | 4 | 55* | 2 | 1 | 100
Cc1cc(OCC(=O)Nc2ccc(CN3CCOCC3)cc2)c2c(C)c(C)c(=O)oc2c1 | 6 | 305* | 13 | 0 | -1 | 92
O=S(=O)(NC1CCN(Cc2ccccc2)CC1)c1ccc2ccccc2c1 | 2 | 322* | -10 | 0 | -1 | 98
COCCNC(=S)N1CCC(c2nc(-c3ccc(N(C)C)cc3)no2)CC1 | 3 | 3 | -13 | 0 | 3 | 76
Cc1ccc(NC(=S)N2CCn3cccc3C2c2cccnc2)cc1 (configuration not stated) | -8 | -4 | -3 | 0 | 1 | 107
CCCOc1ccc2c(c1)C(=NN=C(N)N)c1cc(OCCC)ccc1-2 | -139 | 286* | -20 | 0 | 3 | 102
COc1cccc(C(=O)CSc2nnc(-c3cc(OC)c(OC)c(OC)c3)o2)c1 | 24 | 5 | 58* | 0 | 3 | 85
CC(C)(C)OC(=O)NCCc1onc(-c2ccc([N+](=O)[O-])cc2)c1C(=O)O | 30 | x | 3 | 1 | 1 | x
O=C(N/N=C/c1ccc(-c2cccc([N+](=O)[O-])c2)o1)c1ccc([N+](=O)[O-])cc1 | 26 | 15 | 72* | 1 | 0 | 109
O=C(O)c1cccc(Cn2c(Cl)c(/C=N/Nc3ccccc3)sc2=O)c1 | 2 | 279* | -6 | 0 | -1 | 87
Cc1ccccc1C(=O)/C(C#N)=N/Nc1c(C)n(C)n(-c2ccccc2)c1=O | 11 | -16 | 64* | 1 | -2 | 109
Cc1ccccc1C(C(=O)NC1CCCC1)N(C(=O)Cc1cccs1)c1ccc2c(c1)OCCO2 (configuration not stated) | 54* | -13 | 30 | 0 | 1 | 98
CCn1c(SCC(=O)Nc2nc3ccccc3s2)nnc1-c1ccc(OC)cc1 | -9 | 343* | -5 | 1 | 0 | 103
Cc1cccc(Nc2ncnc(N)n2)c1 | -2 | 541* | -4 | 0 | 0 | 89
O=C(NCc1cccnc1)NC1(C(F)(F)F)Oc2ccc(Cl)cc2O1 (configuration not stated) | 5 | -11 | 58* | 0 | -2 | 98
COc1ccc(-n2c(CN3CCN(c4ccccc4)CC3)nc3ccc([N+](=O)[O-])cc3c2=O)c(OC)c1 | 25 | -15 | -5 | 0 | 1 | 107
O=C(CSc1nc2nn(-c3ccccc3)c(=O)c-2c2n1CCCCC2)c1ccc(O)c(O)c1 | 20 | 6 | 100* | 0 | 4 | 81
O=C(CN(C(=O)CNC(=O)c1cccs1)c1ccc(F)cc1)NC1CCCC1 | -1 | -11 | 1 | 0 | -1 | 96

High-throughput results deposited in PubChem by several laboratories.
